Measurements published in PubChem BioAssay (NCATS).
Records with an inconclusive call do not appear. A number with no mark means an inactive call. Calls of active or inactive are those of the source. The call rests on the fitted dose curve; in most records, active means well fitted inhibition curve with a large enough effect; inconclusive means small, poorly fitted or top-dose-only effect; inactive means no such curve, though single readings can be large or run the other way. Non-standard residues stand in square brackets, D forms with d. Residues, ends and D or L forms follow the SMILES beside them.

Test: BET inhibitor-based combinations targeting novel dependencies in MECOM-rearranged (r) AML: SET-2 cell line (AID 2202231); further: nearly all actives have a fitted effect of over 35% in size
Details: SET-2 AML cells viability, CellTiter-Glo luminescence, 48 h; viability: stronger effect = lower value, series mostly up to about 46 µM
From the text: Ecotropic viral insertion site 1 (EVI1) is located on chromosome 3q26.2 as part of the MECOM (MDS and EVI1 complex) locus. Under normal hematopoiesis, EVI1 is a regulator of hematopoietic stem cell maintenance and self-renewal and EVI1 levels decrease as the cells differentiate. In approximately 5-10% of de novo acute myeloid leukemia (AML) EVI1 is aberrantly expressed, including Chromosomal inv(3)(q21;q26.2) or t(3;3)(q21;q26.2) alterations (MECOM-r) that account for about 50% of AML with EVI1 overexpression 31. AMLs with high levels of EVI1 have a poor prognosis and an overall survival time averaging between 10-14 months. EVI1 overexpression confers resistance in leukemia cells, highlighting the need to develop new targeted therapies for EVI1 overexpressing AMLs.
Here, we performed an unbiased chemical drug screening by evaluating the single agent activity of a collection of 2,480 oncology-focused, approved and investigational drugs (NCATS Mechanism Interrogation Plates, MIPE v5.0) against a panel of seven AML cell lines. These included four MECOM-r cell-lines (AML-191, AML-194, UCSD-AML1 and HNT-34) and three non-MECOM-r AMLs (MV4-11, OCI-AML3 and SET-2). Exploiting the mechanistic redundancy built in the library, we identified target-level sensitivities in MECOM-r AML cells and relative activity as compared to other AML subtypes.
A collection of 2480 mechanistically annotated dugs (MIPE v5.0) was used to screen four 3q26.2 rearranged AML cell lines and three non-3q26.2 rearranged AML cell lines. This library purposely exploits redundancy by including multiple inhibitors of key onco-targets, while simultaneously encompassing mechanistic diversity, targeting more than 800 distinct mechanisms of action. Briefly, cells were seeded in 5 uL of growth media using a Multidrop Combi dispenser into 1536 well white polystyrene tissue culture treated plates (Corning) at a density of 500cells/well. For each cell-line, for each of the 2480 drugs in MIPE v5.0 library, an 11-point dose curve was generated via a 1536 pin-tool. Plates were incubated for 48 hr at standard incubator conditions, covered by a stainless steel gasketed lid to prevent evaporation. Cell viability was determined by luminescence based, Cell Titer Glo assay (Promega). In detail, 3 uL of Cell Titer Glo were added to each well and plates were incubated at room temperature for 15 min with a stainless-steel lid in place. Luminescence readings were taken using a Viewlux (PerkinElmer) with a 2 s exposure time per plate. Compound dose-response curves were normalized to DMSO and empty well controls on each plate. Quantitative drug activity data from dose-response curves was determined utilizing area Under the Curve (AUC) and Z-transformed AUC (Z-AUC, a mean-centering transformation applied to each individual cell-line screened).
Potency means the concentration at half of the fitted maximal effect.

Compound	Potency	viability
O=C(NO)c1cnc(NC2(c3ccccc3)CC2)nc1	6.61 µM (active)	–
CCC(=C/[C@H](C)C/C=C/C(C)=C/[C@@H](C)C(=O)[C@@H](C)[C@H](O)[C@@H](C)C/C(C)=C/C(=O)O)/C=C/[C@@H]1OC(=O)C=C[C@@H]1C	0.0074 µM (active)	–
N#C/C(=C1/Nc2ccccc2S1)c1ccnc(OCc2ccc(CN3CCOCC3)cc2)n1	20.9 µM (active)	–
CN(Cc1cnc2nc(N)nc(N)c2n1)c1ccc(C(=O)N[C@@H](CCC(=O)O)C(=O)O)cc1	0.0372 µM (active)	–
CCOC(=O)[C@H](CCc1ccccc1)N[C@H]1CCc2ccccc2N(CC(=O)O)C1=O	–	115%
COc1cc2c(Oc3ccc4[nH]c(C)cc4c3F)ccnc2cc1OCC1(N)CC1	16.6 µM (active)	–
Cc1ccc(Nc2ncc3c(n2)N(C)C(=O)N(c2cc(NC(=O)c4cccc(C(F)(F)F)c4)ccc2C)C3)cn1	0.934 µM (active)	–
COc1ncc(Nc2ncc(C(C)N3CCN(S(C)(=O)=O)CC3)cc2-c2nc(C)nc(N)n2)cc1F (stereo not given)	–	73.4%
CCCCCN(C)CCC(O)(P(=O)(O)O)P(=O)(O)O	–	124%
C[C@@]12C(=O)OC(=O)[C@]1(C)[C@H]1CC[C@@H]2O1	4.17 µM (active)	–
CCN(CC)CCNc1ccc(C)c2sc3ccccc3c(=O)c12	18.6 µM (active)	–
CCCS(=O)(=O)c1nc(NC2CC2)cc(-c2ccc3c(ccn3C3CC(C)(C)NC(C)(C)C3)c2)n1	2.21 µM (active)	–
CCN(CC)CCNC(=O)c1c(C)[nH]c(/C=C2/C(=O)Nc3ccc(-c4csc(-c5ccccc5)n4)cc32)c1C	9.34 µM (active)	–
Cc1ccc(F)c(NC(=O)Nc2ccc(-c3cccc4[nH]nc(N)c34)cc2)c1	14.8 µM (active)	–
O=C(O)C1(Cc2cccc(Nc3nccs3)n2)CCC(Oc2cccc(Cl)c2F)CC1 (stereo not given)	1.66 µM (active)	–
COC1CCC(N2C(=O)CNc3ncc(-c4ccc(C(C)(C)O)nc4)nc32)CC1 (stereo not given)	7.42 µM (active)	–
CC1Cc2ccccc2N1C(=O)Cc1nc(N2CCOCC2)cc(=O)[nH]1 (stereo not given)	–	99.9%
C/C=C/C/C=C/CCC(=O)[C@H]1O[C@H]1C(N)=O	20.9 µM (active)	–
CS(=O)(=O)c1ccc(-c2cnc(NCc3ccco3)n3cnnc23)cc1	–	108%
COc1cc(C)[nH]c(=O)c1CN1CCc2c(Cl)cc([C@H](OC)C3COC3)c(Cl)c2C1=O	–	112%

Compound	Potency	viability
Fc1cccc(-n2cnc3c(NCc4nc5c(F)c(F)ccc5[nH]4)nc(N4CCOCC4)nc32)c1	0.372 µM (active)	–
CNC(=O)c1c(C)oc2cc(Oc3ncnc4cc(OC)c(OC)cc34)ccc12	–	116%
COC(=O)[C@H](CCCN=C(N)N)NS(=O)(=O)c1ccc(C)cc1	–	112%
O=C(/C=C/c1ccc(/C=C/C(=O)Nc2ccc(C3=NCCN3)cc2)cc1)Nc1ccc(C2=NCCN2)cc1	–	113%
CN[C@@H]1[C@@H](O)[C@@H](O[C@@H]2[C@@H](O)[C@H](O[C@H]3O[C@H](CN)[C@@H](O)[C@H](O)[C@H]3O)[C@@H](N)C[C@H]2NC(=O)C(O)CN)OC[C@]1(C)O (stereo not given in full)	–	116%
COc1cc(OC)c(/C=C/S(=O)(=O)Cc2ccc(OC)c(OP(=O)(O)O)c2)c(OC)c1	0.132 µM (active)	–
CCCC1(CCC)CCC2(CCN(CCCN(CC)CC)C2)CC1	5.9 µM (active)	–
CCCCCCCCCCCC(CC1OC(=O)C1CCCCCC)OC(=O)C(CC(C)C)NC=O (stereo not given)	–	98.6%
COc1cc(F)ccc1-c1ncnc(Nc2cccc(CS(C)(=N)=O)c2)n1 (stereo not given)	1.32 µM (active)	–
C=CC(=O)N1C[C@H](Nc2ncnc3[nH]ccc23)CC[C@@H]1C	–	94.9%
C=CCNc1c(O)cc2c(O)c1C[C@@H](C)C[C@H](OC)[C@H](O)[C@@H](C)/C=C(/C)[C@H](OC(N)=O)[C@@H](OC)/C=C\C=C(\C)C(=O)N2	4.68 µM (active)	–
CC(C)C[C@@H]1NC(=O)[C@@H](C(C)C)NC(=O)[C@@H]2CCCN2C(=O)[C@@H](CC(=O)O)NC(=O)[C@@H](Cc2c[nH]c3ccccc23)NC1=O (cyclo(L[dW][dD]P[dV]))	–	110%
CC[C@]12C=CCN3CC[C@@]4(c5cc([C@@]6(C(=O)OC)CC7C[C@@H](C(C)(F)F)CN(Cc8c6[nH]c6ccccc86)C7)c(OC)cc5N(C)[C@H]4[C@@](O)(C(=O)OC)[C@@H]1OC(C)=O)[C@@H]32 (stereo not given in full)	1.66 µM (active)	–
COc1cc(NS(C)(=O)=O)ccc1Nc1c2ccccc2nc2ccccc12	2.09 µM (active)	–
Clc1cccc(C(c2ccc3nc[nH]c3c2)n2ccnc2)c1 (stereo not given)	–	113%
COC[C@@H](c1ccc(C(F)(F)F)cc1)N1CCN(C2(C)CCN(C(=O)c3c(C)ncnc3C)CC2)C[C@@H]1C	–	111%
C=CC(=O)N1CC[C@@H](Oc2nc(Nc3ccc(N4CCC(N5CCN(C)CC5)CC4)cc3)c(C(N)=O)nc2CC)C1	10.2 µM (active)	–
C/C(=C\c1csc(C)n1)[C@@H]1C[C@@H]2O[C@]2(C)CCC[C@H](C)[C@H](O)[C@@H](C)C(=O)C(C)(C)[C@@H](O)CC(=O)N1	0.0525 µM (active)	–
C=C1C(=O)O[C@H]2C[C@H](C)C(/C=C/C(C)=O)=CC[C@H]12	4.68 µM (active)	–
CCC[C@@H]1C[C@@H](C(=O)N[C@@H]([C@H]2O[C@H](SC)[C@H](O)[C@@H](O)[C@H]2O)[C@H](C)Cl)N(C)C1	–	110%
